# This is a sample that favours compounds with a hit; in the whole collection about 17% have one here.
# ATXN2 expr inh = reduces ATXN2 reporter expression in HEK-293 cells. actives 0.72% (n = 360,000). Potency, µM (highest dose often 57 µM), actives largely listed as inhibitors. HEK-293 ATXN2-luciferase reporter, luminescence, 24 h; also: nearly all actives have a fitted effect of over 55% in size
#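 qHTS (up to 57 uM final) was run with 24 h compound exposure of reporter cells at 37 °C. Each well was multiplexed: SteadyGlo luminescence measured ATXN2-luciferase expression after a fluorogenic Gly-Phe-AFC viability readout (25 uM final).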
# HepG2 tox = counter-screen for TGF-b inhibitors: cytotoxicity in HepG2 cells. actives 0.76% (n = 410,000). AID 588856. Potency, µM (titrated, usually from 46.1 µM), actives largely listed as cytotoxic. HepG2 CAGA-GFP viability, ATP luminescence, 18 h
#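 HepG2 CAGA-GFP cells (1000/well, DMEM with 1% FBS) received compound, then TGF-beta at 500 pg/mL final, and were incubated 18 hours at 37 degrees C. Viability was read by CellTiter-Glo luminescence. Media-only wells were set as complete cell-killing and DMSO as no toxicity.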
# DT40 TDP1 no CPT = qHTS for Inhibitors of human tyrosyl-DNA phosphodiesterase 1 (TDP1): qHTS in cells in absence of CPT. AID 686978, 2013. DT40 Tdp1-/- hTDP1 cells, no CPT, ATP luminescence, 48 h. actives 15% (n = 420,000). Potency, µM (titrated, usually from 46.2 µM), hits mostly inhibitors; also: nearly all actives have a fitted effect of over 55% in size
#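 Readout: luminescence from CellTiter-Glo after 30 min in the dark at RT. Cells: DT40 Tdp1-/- with stable hTDP1, 400/well. Exposure: compounds alone, ≥48 hr, 37 °C.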
# TGFb SMAD3 inh = TGF-b pathway inhibition. HepG2 CAGA-GFP TGF-b/SMAD3 reporter, GFP fluorescence, 18 h; TGF-beta stimulated, 500 pg/mL final. Potency, µM (titrated, usually from 46.1 µM), usual class: inhibitors. actives 1.2% (n = 410,000). AID 588855; also: nearly all actives have a fitted effect of over 65% in size
#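 First, reporter cells (HEPG2 CAGA-GFP) rested 2 h at 37 degrees C. Next, compounds were pinned in and TGF-beta added to 500 pg/mL final. After 18 h, GFP was imaged per cell and summed per well.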
# TDP1 cell CPT = DT40-hTDP1 cell growth loss with CPT; Potency, µM (series often up to 46.2 µM), usual class: inhibitors; chicken DT40 Tdp1-/-;hTDP1 cells + 20 nM CPT, ATP luminescence, 48 h; actives 12% (n = 420,000); also: nearly all actives have a fitted effect of over 55% in size
#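 Cell growth measured by CellTiter-Glo luminescence after a minimum 48 h, 37 C compound exposure with 20 nM CPT in Tdp1-knockout DT40 cells stably expressing hTDP1, seeded 400/well; qHTS titration format.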
# ATXN viability = cell viability loss in ATXN counter-screen. actives 0.49% (n = 400,000). AID 651635. Potency, µM (series often up to 56.7 µM), most hits filed as cytotoxic. S2 cells (HEK-293 line with an ATXN2-luciferase reporter) viability, CellTiter-Fluor protease fluorescence, 24 h; also: nearly all actives have a fitted effect of over 40% in size
# A number is an active result; n = inactive; u = inconclusive; x = no result given; [ ] = dose if it differs, or a comment. Calls follow the shape of the dose curve; as a rule, active = well fitted curve in the direction sought with a large enough effect; inconclusive = small, poorly fitted or top-dose-only effect, or another doubt; inactive = no such curve, though single readings can be large; an effect the other way counts as inactive or inconclusive.
SMILES,ATXN2 expr inh,HepG2 tox,DT40 TDP1 no CPT,TGFb SMAD3 inh,TDP1 cell CPT,ATXN viability
COc1ccc(C(=O)Nc2ccccc2N2CCOCC2)cc1S(=O)(=O)N1CCCC1,n,n,18.4µM,n,u,u
O=S1(=O)C=C(Sc2nnc(-c3ccccc3)o2)c2ccccc21,10µM,14µM,0.58µM,10µM,0.52µM,x
COc1ccc(F)cc1S(=O)(=O)Nc1ccc(C)cc1,n,n,23.1µM,n,n,n
CCOc1ccc(CCNC(=O)CCCn2c(=O)c3cccn3c3ccccc32)cc1,x,n,23µM,n,18µM,x
CCOc1ccc(CNC(=O)c2ccc3c(c2)c(C)c(C)n3Cc2ccc(Cl)cc2)cc1,x,n,u,n,u,x
O=S(=O)(/N=C(/NC(=S)Nc1ccccc1)c1ccccc1)c1ccc(Cl)cc1,n,n,n,n,n,n
COc1ccc(NC2CCCN(C(=O)c3ccccc3C(F)(F)F)C2)cc1 (configuration not stated),n,n,u,n,n,n
CN(C)S(=O)(=O)c1ccc(C(=O)NNC(=O)C2COc3ccccc3O2)cc1 (configuration not stated),n,n,n,n,n,n
COc1cccc2sc3cc(C#Cc4ccccn4)ccc3c(=O)c12,n,n,16µM,n,18µM,n
FC(F)Sc1ccc(NC(=S)NC2CCCCC2)cc1,u,n,n,11µM,u,u
Cc1ccc(NC(=O)c2sc3ncn(Cc4cccc(F)c4)c(=O)c3c2C)c(Br)c1,n,n,n,n,n,n
CCOP(=O)(OCC)c1nc(-c2ccccc2Cl)oc1N1CCOCC1,n,n,n,u,n,n
COC(=O)c1ccc(-c2noc(CN(Cc3nccn3C)C(C)C)n2)cc1,n,n,u,n,13µM,n
Cc1cc(Oc2cc(NN3CCCCC3)c([N+](=O)[O-])cc2[N+](=O)[O-])c(C(=O)c2ccccc2)cc1Cl,n,n,u,n,20.6µM,n
Fc1ccc(-n2nc(-c3ccccc3)c3cnc4ccccc4c32)cc1Cl,n,n,n,n,n,n
Nc1nc(SCC(=O)N2CCOCC2)[nH]c(=O)c1-c1ccccc1,n,n,n,n,n,n
CCN(CC)CCCN(C(=O)c1ccco1)c1nc(-c2ccc(C)cc2)cs1,n[11.3 µM],n,u,u,18µM,u
Cn1nc(C(F)(F)F)c2cc(NC(=O)OCc3ccc(F)cc3)sc21,n,n,n,u,n,n
Cc1ccc2nc(-c3cc(-c4ccccc4)no3)cn2c1,3.5µM,n,n,n,n,n
Cc1c(C)c2ccc(OCC(=O)N3CCN(C(=O)C4COc5ccccc5O4)CC3)cc2oc1=O (configuration not stated),n,n,2.31µM,n,u,n
COc1ccc(NC(=O)c2cc(C3CC3)nc3c2c(C)nn3-c2ccccc2)c(OC)c1,n,n,u,n,n,n
O=C(CN1CCN(c2ccccn2)CC1)NC(=O)NC1CCCCC1,n,n,n,n,n,n
C=CCOc1ccc(C2=NO[C@@H]3[C@@H]4C[C@@H]([C@H]5C(=O)N(C)C(=O)[C@@H]45)[C@H]23)cc1,x,n,n,u,n,n
Cc1cc(C)cc(OCC(=O)NCC2(N3CCOCC3)CCCCC2)c1,x,n,25.9µM,n,u,x
COc1ccc(OCCNC(=O)c2ccc3nc(C)c(N(C)Cc4ccc(NC(C)=O)cc4)n3c2)cc1,n,n,16µM,n,16µM,n

# Compound activity: PubChem BioAssay, National Center for Advancing Translational Sciences (NCATS)
